Source: PubChem BioAssay
CYP2C19 act = activators of human cytochrome P450 2C19 | activation factor at 5 µM | 96,000 tested, under 10 active | recombinant CYP2C19, luciferin-H EGE luminescence; stronger effect = higher value; 0 = fully inhibited enzyme, 1 = untreated enzyme | AID 1025;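 active means activation factor of at least 2 at 5 µM in the primary screen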;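 further: 0 = wells with 2.5 mM tranylcypromine and 1 = vehicle-only wells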
CYP2C19 inh = inhibitors of human CYP2C19 | P33261 | CYP2C19 Supersomes, luciferin-H EGE luminescence, 30 min | inhibition, % at 5 µM | hit rate 21% among 96,000;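 active means CYP2C19 inhibition above a set limit at 5 µM in the primary screen, cut at about 50% in these data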;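 further: plate controls were negative control wells for no effect and 2.5 mM tranylcypromine positive control for full effect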
PostGolgi yeast = growth inhibition of a yeast mutant, post-Golgi transport screen; hit rate 0.9% among 98,000; post-Golgi transport phenotypic cell assay; inhibition, % at 10 µM; AID 739;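 further: yeast cells grown in 1536-well plates; yeast grown about 18 h at 30C before absorbance read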
CYP2C9 act = CYP2C9 (human) activation | hit rate 1.4% among 96,000 | P11712 | activation factor at 5 µM | recombinant CYP2C9, luciferin-H conversion, luminescence; stronger effect = higher value; factor 1 = untreated enzyme, 0 = blocked;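 active means activation factor of 2 or more for CYP2C9 at a 5 µM dose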;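 further: 0 = sulfaphenazole-blocked wells and 1 = vehicle-only wells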
Target sequence (P11712 whole entry, looked up): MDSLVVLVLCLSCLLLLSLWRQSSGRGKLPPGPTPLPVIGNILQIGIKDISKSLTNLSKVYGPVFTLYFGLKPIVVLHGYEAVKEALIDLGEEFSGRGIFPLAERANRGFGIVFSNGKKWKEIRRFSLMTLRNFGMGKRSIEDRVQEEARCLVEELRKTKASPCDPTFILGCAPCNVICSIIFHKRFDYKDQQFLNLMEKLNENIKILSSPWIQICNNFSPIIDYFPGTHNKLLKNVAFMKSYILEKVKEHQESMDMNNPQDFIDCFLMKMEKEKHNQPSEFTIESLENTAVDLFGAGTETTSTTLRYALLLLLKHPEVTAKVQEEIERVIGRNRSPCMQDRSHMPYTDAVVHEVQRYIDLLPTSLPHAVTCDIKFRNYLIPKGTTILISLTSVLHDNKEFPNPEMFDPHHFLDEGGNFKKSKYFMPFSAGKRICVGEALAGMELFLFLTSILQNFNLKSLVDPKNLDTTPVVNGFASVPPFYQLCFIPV
CYP2C9 inh = blocks human cytochrome P450 2C9; inhibition, % at 5 µM; hit rate 20% among 96,000; AID 777; CYP2C9 Supersomes, luciferin-H conversion, luminescence; P11712;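 active means blocking of liver enzyme CYP2C9 beyond about 50% at 5 µM, limit read from the data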
PostGolgi ctrl = growth of the yeast control strain, post-Golgi counter-screen | hit rate 5% among 98,000 | efflux-deficient yeast background strain, growth absorbance A615, 16 h | inhibition, % at 10 µM | AID 738
Starred values were filed as active, the others as inactive. The list is not random: actives were taken first. Their share in the collection is about 32%. Unless noted, no stated cut-off is given here; in the data, active means inhibition above about 30%; inactive means the rest.

For Cn1c(=O)[nH]c(=O)c2c1nc(N1CCCCC1)n2CCOc1ccccc1 the results were CYP2C19 act 0.7, CYP2C19 inh 30, PostGolgi yeast 1, CYP2C9 act 0.9, CYP2C9 inh 8 and PostGolgi ctrl 15.
For O=C(NCC(=O)N(Cc1cccs1)C(C(=O)NC1CCCC1)c1ccncc1)c1ccco1 (stereo not given) the results were CYP2C19 act 0.4, CYP2C19 inh 61*, PostGolgi yeast -11, CYP2C9 act 0.3, CYP2C9 inh 72* and PostGolgi ctrl 5.
`COc1cc2c(cc1OC)CN(C(C)C(=O)Nc1ccc(NC(C)=O)cc1)CC2` (stereo not given) gave CYP2C19 act 0.8, CYP2C19 inh 18, PostGolgi yeast -4, CYP2C9 act 0.7, CYP2C9 inh 31 and PostGolgi ctrl -3.
Screening CCOc1cc(CNCCSc2nnnn2C)cc(Br)c1OCc1ccccc1 returned CYP2C19 act 0.1, CYP2C19 inh 94*, PostGolgi yeast 5, CYP2C9 act 0.2, CYP2C9 inh 81* and PostGolgi ctrl 21.
For Cc1ccc(CN(Cc2cccnc2)C(=O)CN2C(=O)COc3ccccc32)o1 the results were CYP2C19 act 0, CYP2C19 inh 95*, PostGolgi yeast -11, CYP2C9 act 0.3, CYP2C9 inh 67* and PostGolgi ctrl 1.
Screening FC(F)(F)c1nc2ccccc2nc1N/N=C/c1c(Cl)cccc1Cl returned CYP2C19 act 0.6, CYP2C19 inh 44, PostGolgi yeast -3, CYP2C9 act 0.8, CYP2C9 inh 22 and PostGolgi ctrl 3.
Screening Cc1onc(-c2ccccc2)c1C(=O)N1CCN(CCc2ccccc2)CC1 returned CYP2C19 act 0.9, CYP2C19 inh 13, PostGolgi yeast 0, CYP2C9 act 0.9, CYP2C9 inh 14 and PostGolgi ctrl 17.
`CC(C)[C@H](NC(=O)CCn1nnc2ccccc2c1=O)C(=O)O` gave CYP2C19 act 1, CYP2C19 inh -2, PostGolgi yeast -2, CYP2C9 act 1.1, CYP2C9 inh -6 and PostGolgi ctrl -6.
Screening C/C(O)=C\c1nc2ccccc2oc1=O returned CYP2C19 act 1.1, CYP2C19 inh -12, PostGolgi yeast 5, CYP2C9 act 1.1, CYP2C9 inh -14 and PostGolgi ctrl 4.
Screening Cc1ccc(C)c(N2CCN(C(=O)C3CCN(c4nc(C)cc(C)n4)CC3)CC2)c1 returned CYP2C19 act 0.8, CYP2C19 inh 16, PostGolgi yeast 6, CYP2C9 act 1.2, CYP2C9 inh -22 and PostGolgi ctrl 46*.
CCc1nn2c(N3CCOCC3)cc(C)nc2c1-c1ccc(F)cc1 was read as CYP2C19 act 0.8, CYP2C19 inh 22, PostGolgi yeast -4, CYP2C9 act 0.8, CYP2C9 inh 20 and PostGolgi ctrl 45*.
Screening CCC1(C)Cc2c(sc3nnn(Cc4ccccc4Cl)c(=O)c23)CO1 (stereo not given) returned CYP2C19 act 0.6, CYP2C19 inh 42, PostGolgi yeast 1, CYP2C9 act 0.2, CYP2C9 inh 76* and PostGolgi ctrl 16.
For O=C(CCCn1c(SCC(=O)NC2CCCCC2)nc2ccccc2c1=O)NCC1CCCO1 (stereo not given) the results were CYP2C19 act 0.6, CYP2C19 inh 36, PostGolgi yeast -1, CYP2C9 act 0.4, CYP2C9 inh 65* and PostGolgi ctrl 7.
Cc1nn(Cc2ccccc2)c2sc(C(=O)N3CCN(Cc4ccc5c(c4)OCO5)CC3)cc12 was read as CYP2C19 act 0.6, CYP2C19 inh 39, PostGolgi yeast 4, CYP2C9 act 0.3, CYP2C9 inh 67* and PostGolgi ctrl 14.
`CC(=O)c1ccc(OC(C)C)c(CN2CCCCC2)c1` gave CYP2C19 act 1.1, CYP2C19 inh -11, PostGolgi yeast 5, CYP2C9 act 1.1, CYP2C9 inh -9 and PostGolgi ctrl 3.
For CCc1nc(SCc2cc(Cl)ccc2OC)n[nH]1 the results were CYP2C19 act 0.1, CYP2C19 inh 94*, PostGolgi yeast -1, CYP2C9 act 0.5, CYP2C9 inh 52* and PostGolgi ctrl 29.
COc1ccc(/C=N/NC(=O)CCCOc2ccc(Cl)cc2Cl)cc1[N+](=O)[O-] was read as CYP2C19 act 0.1, CYP2C19 inh 86*, PostGolgi yeast 0, CYP2C9 act 0.3, CYP2C9 inh 70* and PostGolgi ctrl 16.
`Cc1cc2c(cc1C)CSC(c1ccc3ccccc3c1O)SC2` gave CYP2C19 act 0.5, CYP2C19 inh 53*, PostGolgi yeast -13, CYP2C9 act 0.1, CYP2C9 inh 92* and PostGolgi ctrl 7.
O=C(Nc1ccccc1)c1ccc2c(c1)OCCO2 was read as CYP2C19 act 0.8, CYP2C19 inh 19, PostGolgi yeast 1, CYP2C9 act 0.8, CYP2C9 inh 22 and PostGolgi ctrl 2.
NC(=O)C1CCN(c2nc(-c3ccccc3)nc3ccccc23)CC1 was read as CYP2C19 act 0.8, CYP2C19 inh 21, PostGolgi yeast -2, CYP2C9 act 0.5, CYP2C9 inh 54* and PostGolgi ctrl 1.
For CC(Sc1ccc(Cl)cc1)C(=O)NCc1cccnc1 (stereo not given) the results were CYP2C19 act 0.5, CYP2C19 inh 51*, PostGolgi yeast 12, CYP2C9 act 0.7, CYP2C9 inh 33 and PostGolgi ctrl 13.
For O=C(COC(=O)c1cn(-c2ccccc2)nc1-c1ccccc1)c1cccc([N+](=O)[O-])c1 the results were CYP2C19 act 0.8, CYP2C19 inh 15, PostGolgi yeast 20, CYP2C9 act 0.6, CYP2C9 inh 42 and PostGolgi ctrl -7.
For CC(=O)OC12CC3CC(C1)C(=NO)C(C3)C2 the results were CYP2C19 act 1.1, CYP2C19 inh -8, PostGolgi yeast 4, CYP2C9 act 1.1, CYP2C9 inh -14 and PostGolgi ctrl 4.
COc1ccc(Cc2nc3ccc(S(N)(=O)=O)cc3[nH]2)cc1OC was read as CYP2C19 act 0.8, CYP2C19 inh 16, PostGolgi yeast 10, CYP2C9 act 0.7, CYP2C9 inh 29 and PostGolgi ctrl 3.
COc1ccc(C2=NOC(Cn3c(Cc4ccc(Cl)cc4)nc4c3c(=O)n(C)c(=O)n4C)C2)cc1 (stereo not given) was read as CYP2C19 act 0.3, CYP2C19 inh 74*, PostGolgi yeast -3, CYP2C9 act 0.2, CYP2C9 inh 82* and PostGolgi ctrl 15.
For CC(C)CNC(=O)CSc1nnc(-c2ccccn2)n1Cc1ccccc1 the results were CYP2C19 act 0.2, CYP2C19 inh 80*, PostGolgi yeast 0, CYP2C9 act 0.3, CYP2C9 inh 72* and PostGolgi ctrl 5.
`CCSc1nnc(-c2cccnc2)n1-c1ccc(C)c(Cl)c1` gave CYP2C19 act 0.9, CYP2C19 inh 15, PostGolgi yeast 3, CYP2C9 act 0.9, CYP2C9 inh 8 and PostGolgi ctrl -4.
Screening CCOC(=O)c1ccc(NC(=O)CN2C(=O)CSC2=O)cc1 returned CYP2C19 act 0.7, CYP2C19 inh 32, PostGolgi yeast -2, CYP2C9 act 1, CYP2C9 inh 5 and PostGolgi ctrl -1.
